# Source: PubChem BioAssay AID743262 (National Center for Advancing Translational Sciences (NCATS), 2014)
# In all, about 1,300 compounds went through this assay and about 25 (2%) were called active. Inconclusive results (about 9%) are left out. This is one part of a sample in which actives are shown more often than they occur. Unmarked numbers belong to inactive results. Calls come from the whole dose curve; as a rule, active = well fitted activation curve with a large enough effect; inconclusive = small, poorly fitted or top-dose-only effect; inactive = flat fitted curve, though single readings scatter.
# Target: Glucagon-like peptide 1 receptor (Homo sapiens) (UniProt P43220)
# Sequence (P43220 whole entry, looked up): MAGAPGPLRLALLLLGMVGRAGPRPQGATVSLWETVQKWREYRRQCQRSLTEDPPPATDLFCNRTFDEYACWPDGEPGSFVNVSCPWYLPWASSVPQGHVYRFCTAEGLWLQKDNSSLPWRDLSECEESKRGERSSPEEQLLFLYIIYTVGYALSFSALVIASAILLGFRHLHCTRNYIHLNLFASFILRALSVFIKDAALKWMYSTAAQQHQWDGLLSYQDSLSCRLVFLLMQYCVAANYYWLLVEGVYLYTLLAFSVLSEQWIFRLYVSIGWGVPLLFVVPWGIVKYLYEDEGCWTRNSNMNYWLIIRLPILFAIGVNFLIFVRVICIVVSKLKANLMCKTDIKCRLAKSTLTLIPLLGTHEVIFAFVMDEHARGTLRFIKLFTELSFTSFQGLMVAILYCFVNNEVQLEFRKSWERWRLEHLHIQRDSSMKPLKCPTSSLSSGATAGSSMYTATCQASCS
# Assay: qHTS of GLP-1 Receptor Agonists: Hit Validation; for activation: % of control where 0% means no effect
# Conditions: HEK293 GLP-1R, cAMP-response luciferase, 4-6 h; series mostly up to 46.1 µM; activation: at the top concentration
# Excerpt: The overall goal of this project was to develop a novel assay for discovering small molecule ligands for class B1 G protein-coupled receptors (GPCRs). Very few agonists (or inverse agonists) with generally weak activity for this entire group of physiologically important receptors are known to date. To establish proof-of-principle that this critical bottleneck can be overcome with a suitable screening approach, our studies focused on the class B1 receptor for glucagon-like peptide-1 (GLP-1R), a potential therapeutic target for diabetes and neurodegenerative disease. The assay was developed in a "mix and measure" format using a cell-based functional readout. Toward this goal, stably transfected HEK293 cell clones were established that co-express (i) a cAMP-responsive luciferase reporter gene, and (ii) GLP-1Rs that upon ligand interaction either stimulate (agonists) or inhibit (inverse agonists) luciferase activity. In different cell lines to be used for screening, expressed GLP-1Rs are specifically optimized for high sensitivity detection of either weak agonists (hypersensitive receptor) or inverse agonists (constitutively active receptor mutant). In addition, control cell lines were developed that express either the cAMP-responsive reporter gene without recombinant GLP-1Rs (enabling initial exclusion of GLP-1R independent effects of candidate probes), or the reporter gene together with wild type GLP-1Rs (for confirmation of probe activity at this receptor), or the reporter gene in combination with the constitutively active orphan receptor GPR119 (enabling initial exclusion of GLP-1R independent inhibitory effects of candidate inverse agonists). To that end, this assay was optimized for 1536-well format and screened against the MLSMR. NIH Molecular Libraries Probe Production Network [MLPCN] NIH Chemical Genomics Center [NCGC] Grant: NS064851 PI Name: Martin Beinborn, Tufts Medical Center
# In a white solid 1536-well plate, 6 uL of cells are dispensed in DMEM without phenol red, 10% Nu serum, and 1% pen-strep medium. The plates are then incubated for 12 hours at 37 deg C at 5% CO2 before 23 nL of compounds are added. After a 4-6 hr incubation at37 deg C and 5% CO2, 3 uL of detection reagent are added and after a 12 min incubation at RT, a luminescent read is obtained on the ViewLux.
# Potency is the fitted concentration of half-maximal effect.
Compound,activation,Potency
CN(C)c1ncnc2sc(-c3ccccc3)cc12,18.2%,–
COc1ccc(C(=O)NCC2(c3ccc(OC)c(OC)c3)CCCC2)cc1OC,14.5%,–
CCc1ccc(C(=O)COC(=O)c2cc([N+](=O)[O-])ccc2N2CCOCC2)cc1,14.8%,–
COc1ccc(CN(C)Cc2nc(Cc3ccccc3Cl)no2)cc1OC,–,16.4 µM (active)
COc1ccc(-c2cc(C(=O)N3CCCC(C(F)(F)F)C3)c3ccccc3n2)cc1OC (stereo not drawn),7.08%,–
CCOC(=O)c1nnn(-c2nonc2N)c1-c1cccs1,-0.622%,–
COc1cccc(OCCNc2cc(N3CCOCC3)ccc2[N+](=O)[O-])c1,23%,–
CCOC(=O)c1sc(NC(=O)C2=COCCO2)c(C#N)c1C,1.43%,–
Cc1ccc(C)c(S(=O)(=O)Nc2cc3c4c(c2)CCC(=O)N4CCC3)c1,4.82%,–
CCOC(=O)c1c(NC2OC(=O)c3c2ccc(OC)c3OC)sc(C(=O)OC(C)(C)C)c1C (stereo not drawn),10.4%,–
CCn1nc(NC(=O)c2cccnc2)c2cc3ccccc3nc21,–,20.6 µM (active)
COc1cc(SC)ccc1C(=O)Nc1ccccc1,2.97%,–
C=CCN1N=C(c2ccc(Cl)s2)CSC1=O,4.36%,–
CCC(=O)Nc1sc2c(c1C#N)CCCCC2,0.438%,–
COc1ccc(-c2nc(C#N)c(NCc3ccc(C)cc3)o2)cc1OC,26.6%,–
COC(=O)c1ccc(Cn2nc(-c3cc(C)ccc3C)ccc2=O)cc1,1.3%,–
O=C1CN(c2nc(-c3cccnc3)nc3sc4c(c23)CCCC4)CCN1,26.3%,–

Compound,activation,Potency
CCOC(=O)c1c(C)n(-c2ccccc2)c2ccc(OCCN(C)C)cc12,1.98%,–
N#Cc1c(-c2ccc(F)cc2)noc1N,-0.686%,–
COC(=O)CCSCC(=O)N1N=C(c2ccc(OC)cc2)CC1c1cccc(OC)c1OC (stereo not drawn),3.02%,–
Cc1c(C)n(Cc2ccccc2)c2ncnc(NCCO)c12,-0.311%,–
COc1ccc(C(=O)c2cc([N+](=O)[O-])ccc2N2CCOCC2)cc1,9.91%,–
C=CCOc1ccc(CNc2nccs2)cc1OCC,0.231%,–
COc1ccc(OC)c(-c2nnc3n2N=C(c2ccc(OC)c(OC)c2)CS3)c1,–,1.64 µM (active)
CC(=O)Nc1nc(CC(C)C)cc2c1c(=O)oc1ccccc12,-0.314%,–
Cc1nc(N2CCOCC2)c2c(C)c(C(=O)Nc3ccccc3C(F)(F)F)sc2n1,5.01%,–
CC(=NNC(=S)Nc1ccc(C)cc1)c1ccccn1,24.4%,–
CC(=O)c1oc2ccccc2c1NC(=O)CN1CCCCC1,2.43%,–
COC(=O)c1ccc(CSc2nnc3nc(C)cc(C)n23)cc1,7.79%,–
COC(=O)CSc1ncnc2scc(-c3ccccc3)c12,8.75%,–
COc1ccc(CSc2nnnn2-c2ccccc2)cc1,0.383%,–
O=[N+]([O-])c1cnccc1NC1CCCCC1,3.34%,–
COc1cc2c(cc1OC)C(C)N(C(=O)C1COc3ccccc3O1)CC2 (stereo not drawn),1.66%,–
